According to PubChem BioAssay (Tox21):
Records with an inconclusive call do not appear. Calls of active or inactive are those of the source. Unless noted, calls follow the shape of the full dose curve.

What was measured:
[1] = Nuclear factor erythroid 2-related factor 2/antioxidant responsive element (Nrf2/ARE) small molecule agonists: qHTS cell viability counter screen in human keratinocytes (AID 1919968; active = well fitted curve in the direction sought with a large enough effect in the repeat runs; an effect the other way counts as inactive or inconclusive; also: nearly all actives have a fitted effect of over 55% in size)
Summary of the method: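 CellTiter-Fluor fluorescence, read 1 h after reagent, gave viability in the same wells as the ARE-luciferase assay. KeratinoSens cells (1,500/well) had 23 h compound exposure at 37 C/5% CO2 following 5 h plating.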

[2] = molecular target: Gonadotropin-releasing hormone receptor (Homo sapiens) (UniProt P30968); assay: Human gonadotropin-releasing hormone receptor (GnRHR) small molecule agonists, calcium flux assay in GnRHR-HEK293 cells (AID 1920063); also: nearly all actives have a fitted effect of over 35% in size
Chain of Gonadotropin-releasing hormone receptor (Homo sapiens) (P30968 whole entry, looked up): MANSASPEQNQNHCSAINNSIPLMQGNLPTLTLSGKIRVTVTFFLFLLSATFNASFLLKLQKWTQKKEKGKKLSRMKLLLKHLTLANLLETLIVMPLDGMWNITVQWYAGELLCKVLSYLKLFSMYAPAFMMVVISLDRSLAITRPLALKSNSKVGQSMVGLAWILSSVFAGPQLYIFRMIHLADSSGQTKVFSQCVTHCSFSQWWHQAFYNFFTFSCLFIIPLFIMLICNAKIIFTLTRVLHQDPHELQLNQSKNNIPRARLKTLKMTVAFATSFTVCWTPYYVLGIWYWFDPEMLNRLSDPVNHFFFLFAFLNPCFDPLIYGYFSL
Summary of the method: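 Agonist mode: compounds at 15 concentrations, in triplicate, went onto calcium dye-loaded GnRHR-HEK293 cells. Intracellular calcium was then followed as 480/540 nm fluorescence at 1 s intervals over 3 min.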

[3] = molecular target: KiSS-1 receptor (Homo sapiens) (UniProt Q969F8); assay: Human kisspeptin (KISS1R) small molecule agonists, calcium flux assay in KISS1R-HEK293 cells (AID 1920064; active = well fitted curve in the direction sought with a large enough effect in the repeat runs; an effect the other way counts as inactive or inconclusive)
Chain of KiSS-1 receptor (Homo sapiens) (Q969F8 whole entry, looked up): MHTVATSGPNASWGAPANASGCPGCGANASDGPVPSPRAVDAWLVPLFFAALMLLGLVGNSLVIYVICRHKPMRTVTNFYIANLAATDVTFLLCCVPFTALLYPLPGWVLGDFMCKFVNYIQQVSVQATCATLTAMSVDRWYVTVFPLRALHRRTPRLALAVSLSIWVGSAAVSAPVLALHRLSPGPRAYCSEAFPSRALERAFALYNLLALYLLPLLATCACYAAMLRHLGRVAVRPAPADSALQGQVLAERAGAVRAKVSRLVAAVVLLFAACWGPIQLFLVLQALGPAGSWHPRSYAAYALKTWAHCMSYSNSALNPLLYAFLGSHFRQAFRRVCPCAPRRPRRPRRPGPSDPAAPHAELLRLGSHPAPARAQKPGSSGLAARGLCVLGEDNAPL
Summary of the method: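 Agonist mode: intracellular calcium rise tracked at 1 s intervals over 3 min (480/540 nm) immediately after compound addition to dye-loaded KISS1R-HEK293 stable cells. Each compound tested at 15 concentrations in triplicate.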

[4] = G protein-coupled receptor (GPCR) small molecule agonists, calcium flux assay: HEK293 wild type cell line counter screen (AID 1920065)
Summary of the method: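 Calcium flux counter screen: compound added in agonist mode at 15 concentrations in triplicate to dye-loaded parental HEK293 cells. Fluorescence (480/540) read kinetically for 3 min; ATP served as positive control.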

[5] = p53 small molecule agonists, cell-based qHTS assay with human liver microsomes (AID 1963577);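 also: p53 response element beta-lactamase reporter cells with liver microsomes plus NADPH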
Summary of the method: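 Metabolically competent format: test substances, human liver microsomes and NADPH (both 0.5 mg/mL final) incubated with p53RE-bla cells 16 h at 37 C. Beta-lactamase reporter signal then quantified by fluorescence.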

[6] = p53 small molecule agonists, cell-based qHTS assay with rat liver microsomes (AID 1963578)
Summary of the method: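 Each plate received p53RE-bla cells, then compound, then rat liver microsomes and NADPH (both 0.5 mg/mL final). Plates were held 16 h at 37 C, and beta-lactamase activity was detected with LiveBLAzer over 2 h.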

[7] = p53 small molecule agonists, cell-based qHTS assay with human liver microsomes: qHTS cell viability counter screen (AID 1963579); also: nearly all actives have a fitted effect of over 45% in size
Summary of the method: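 Tox21 library compounds, delivered from DMSO stocks, were tested on p53RE-bla cells together with 0.5 mg/mL human liver microsomes and 0.5 mg/mL NADPH (final) over 16 h at 37 C; CellTiter-Glo luminescence served as the cytotoxicity measure.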

[8] = p53 small molecule agonists, cell-based qHTS assay with rat liver microsomes: qHTS cell viability counter screen (AID 1963580); also: nearly all actives have a fitted effect of over 45% in size
Summary of the method: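 Cytotoxicity counter screen: intracellular ATP measured by CellTiter-Glo luminescence in the same wells as the beta-lactamase reporter read, on HCT-116 p53RE-bla cells exposed 16 h at 37 C to compounds with rat liver microsomes and NADPH, each 0.5 mg/mL final.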

[9] = p53 small molecule agonists, cell-based qHTS assay: qHTS cell viability counter screen (AID 1963581); also: nearly all actives have a fitted effect of over 45% in size
Summary of the method: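 Counter screen read by CellTiter-Glo luminescence (ATP content, 30 min at room temperature), run in the same wells as the beta-lactamase reporter read. HCT-116 p53RE-bla cells saw compounds for 16 h at 37 C.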

[10] = p53 small molecule agonists, cell-based qHTS assay (AID 1963582; active = well fitted activation curve with a large enough effect in the signal ratio in the repeat runs, not every such curve was filed as active; the % refers to the signal ratio)
Summary of the method: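 Read-out is beta-lactamase FRET fluorescence after 2 h at room temperature with LiveBLAzer B/G substrate. p53 response element-bla cells were treated 16 h at 37 C with compounds in DMSO, added 5 h after seeding.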

[11] = molecular target: 5-hydroxytryptamine receptor 2A (Homo sapiens) (UniProt P28223); assay: 5-hydroxytryptamine receptor 2A (HTR2A) small molecule antagonists, cell-based qHTS assay (AID 1963586); also: nearly all actives have a fitted effect of over 45% in size
Chain of 5-hydroxytryptamine receptor 2A (Homo sapiens) (P28223 whole entry, looked up): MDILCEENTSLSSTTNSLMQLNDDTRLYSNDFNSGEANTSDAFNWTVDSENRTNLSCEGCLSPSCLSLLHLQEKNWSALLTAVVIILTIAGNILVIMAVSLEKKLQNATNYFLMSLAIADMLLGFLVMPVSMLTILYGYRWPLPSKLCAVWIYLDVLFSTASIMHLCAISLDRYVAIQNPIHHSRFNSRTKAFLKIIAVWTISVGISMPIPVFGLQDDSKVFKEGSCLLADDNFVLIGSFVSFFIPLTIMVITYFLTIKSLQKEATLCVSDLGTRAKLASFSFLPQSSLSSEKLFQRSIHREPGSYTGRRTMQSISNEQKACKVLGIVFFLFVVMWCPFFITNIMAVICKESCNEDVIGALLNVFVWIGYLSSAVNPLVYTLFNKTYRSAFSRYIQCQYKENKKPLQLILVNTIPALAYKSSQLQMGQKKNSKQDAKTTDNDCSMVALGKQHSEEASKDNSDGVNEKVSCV
Summary of the method: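 CHO cells stably expressing human HTR2A were plated for 18 h at 37 C, then loaded with calcium dye for 1 h. Compounds were preincubated 5 min at room temperature before DOI (4 nM solution) was added. Kinetic fluorescence was read for 3 min.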

[12] = molecular target: 5-hydroxytryptamine receptor 2A (Homo sapiens) (UniProt P28223); assay: 5-hydroxytryptamine receptor 2A (HTR2A) small molecule agonists, cell-based qHTS assay (AID 1963587); also: nearly all actives have a fitted effect of over 30% in size
Summary of the method: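 CHO cells stably expressing human HTR2A, plated 18 h, loaded with calcium dye 1 h at 37 C. Agonist mode: compounds added and intracellular calcium fluorescence recorded kinetically for 2 min at 1 sec intervals.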

[13] = molecular target: Muscarinic acetylcholine receptor M1 (Homo sapiens) (UniProt P11229); assay: Cholinergic receptor muscarinic 1 (CHRM1) small molecule antagonists, cell-based qHTS assay (AID 1963588); also: nearly all actives have a fitted effect of over 40% in size
Chain of Muscarinic acetylcholine receptor M1 (Homo sapiens) (P11229 whole entry, looked up): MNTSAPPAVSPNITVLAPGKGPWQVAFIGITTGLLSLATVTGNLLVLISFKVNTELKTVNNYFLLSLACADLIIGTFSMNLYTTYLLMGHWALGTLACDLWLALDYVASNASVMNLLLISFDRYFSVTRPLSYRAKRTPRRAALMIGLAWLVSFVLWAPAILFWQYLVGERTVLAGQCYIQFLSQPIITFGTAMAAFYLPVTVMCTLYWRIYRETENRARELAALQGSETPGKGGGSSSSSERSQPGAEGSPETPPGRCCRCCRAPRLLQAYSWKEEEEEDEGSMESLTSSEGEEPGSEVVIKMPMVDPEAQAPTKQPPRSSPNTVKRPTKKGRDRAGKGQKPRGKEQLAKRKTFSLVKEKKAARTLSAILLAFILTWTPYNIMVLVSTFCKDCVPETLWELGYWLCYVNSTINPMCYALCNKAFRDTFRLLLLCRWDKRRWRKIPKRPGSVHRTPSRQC
Summary of the method: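 Compounds were tested at 15 concentrations in three independent runs. Dye-loaded CHRM1-CHO cells were exposed 5 min at room temperature before stimulation by acetylcholine added at 50nM. Intracellular calcium was read kinetically on FDSS for 3 min.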

[14] = molecular target: Muscarinic acetylcholine receptor M1 (Homo sapiens) (UniProt P11229); assay: Cholinergic receptor muscarinic 1 (CHRM1) small molecule agonists, cell-based qHTS assay (AID 1963589); also: nearly all actives have a fitted effect of over 35% in size
Summary of the method: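 Agonist-mode calcium-flux screen: compounds at 15 concentrations, three independent runs, were pin-transferred onto dye-loaded human CHRM1-CHO cells. Fluorescence was then recorded kinetically every second over minutes.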

[15] = cAMP Responsive Elements (CRE) small molecule agonists, cell-based qHTS assay (AID 1963590)
Summary of the method: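 Agonist mode: compound added to CRE-bla HEK 293T cells (2,000/well, 18 h after plating) for 3 h at 37 C/5% CO2. Reporter activity detected via FRET beta-lactamase substrate, 2 h room-temperature loading.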

[16] = cAMP Responsive Elements (CRE) small molecule antagonists, cell-based qHTS assay (AID 1963591; active = well fitted inhibition curve with a large enough effect in the signal ratio in the repeat runs, not every such curve was filed as active; the % refers to the signal ratio)
Summary of the method: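 Antagonist mode: compounds are added alongside the adenylyl cyclase activator NKH477 (0.25 uM final) to CRE-bla HEK293T cells for 3 h. LiveBLAzer FRET substrate, 2 h at room temperature, reports bla expression.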

[17] = molecular target: Beta-2 adrenergic receptor (Homo sapiens) (UniProt P07550); assay: Adrenergic beta2 receptor (ADRB2) small molecule antagonists, cell-based qHTS assay (AID 1963592); also: series mostly up to about 92 µM; nearly all actives have a fitted effect of over 50% in size
Chain of Beta-2 adrenergic receptor (Homo sapiens) (P07550 whole entry, looked up): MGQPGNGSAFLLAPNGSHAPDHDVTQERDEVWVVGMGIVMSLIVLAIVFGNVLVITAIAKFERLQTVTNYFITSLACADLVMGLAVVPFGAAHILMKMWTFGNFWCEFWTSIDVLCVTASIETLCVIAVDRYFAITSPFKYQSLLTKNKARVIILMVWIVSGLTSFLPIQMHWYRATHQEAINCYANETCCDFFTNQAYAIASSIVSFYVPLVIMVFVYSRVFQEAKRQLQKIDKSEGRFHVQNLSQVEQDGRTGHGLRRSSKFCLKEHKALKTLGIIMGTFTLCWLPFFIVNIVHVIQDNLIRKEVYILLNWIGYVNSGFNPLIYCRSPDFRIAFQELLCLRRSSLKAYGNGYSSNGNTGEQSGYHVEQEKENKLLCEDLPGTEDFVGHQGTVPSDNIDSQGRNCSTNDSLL
Summary of the method: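 Assay format: CHO-ADRB2 cells, 18-20hr seeding at 37C/5% CO2, then compound plus 1nM isoproterenol agonist mix for 0.5hr RT. Homogeneous time-resolved fluorescence cAMP detection after 1hr, expressed as 665/615 nm ratio.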

[18] = molecular target: D(2) dopamine receptor (Homo sapiens) (UniProt P14416); assay: Dopamine D2 receptor (DRD2) small molecule agonists, cell-based qHTS assay (AID 1963594); also: nearly all actives have a fitted effect of over 35% in size
Chain of D(2) dopamine receptor (Homo sapiens) (P14416 whole entry, looked up): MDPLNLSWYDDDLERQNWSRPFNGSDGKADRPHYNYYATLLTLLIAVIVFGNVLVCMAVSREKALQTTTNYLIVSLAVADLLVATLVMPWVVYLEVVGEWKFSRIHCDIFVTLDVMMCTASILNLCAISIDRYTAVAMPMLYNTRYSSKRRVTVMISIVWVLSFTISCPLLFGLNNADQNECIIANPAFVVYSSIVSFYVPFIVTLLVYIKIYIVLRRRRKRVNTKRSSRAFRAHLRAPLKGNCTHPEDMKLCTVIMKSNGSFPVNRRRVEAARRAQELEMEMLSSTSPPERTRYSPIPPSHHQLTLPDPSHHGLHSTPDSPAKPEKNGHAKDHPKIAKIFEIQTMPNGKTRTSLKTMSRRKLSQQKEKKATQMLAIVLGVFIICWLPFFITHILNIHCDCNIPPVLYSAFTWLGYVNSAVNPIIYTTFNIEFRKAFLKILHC
Summary of the method: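 HEK293 cells stably expressing human DRD2, pre-treated with PDE inhibitor Ro20-1724 (0.1 mM final) and compound 10 min at room temperature, then stimulated with NKH477 (200nM […]) for 30 min. cAMP read by HTRF (665/620 nm).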

[19] = molecular target: D(2) dopamine receptor (Homo sapiens) (UniProt P14416); assay: Dopamine D2 receptor (DRD2) small molecule antagonists, cell-based qHTS assay (AID 1963595; active = well fitted inhibition curve with a large enough effect in the signal ratio in the repeat runs, with a control signal flat; the % refers to the signal ratio)
Summary of the method: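 Antagonism was scored as restored cAMP in HEK293-DRD2 cells. These cells were stimulated with 200 nM NKH477 and 12 nM quinpirole for 30 min at room temperature, in the presence of 0.1 mM Ro20-1724.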

[20] = molecular target: Beta-2 adrenergic receptor (Homo sapiens) (UniProt P07550); assay: Adrenergic beta2 receptor (ADRB2) small molecule agonists, cell-based qHTS assay (AID 1963593);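 also: CHO cells stably overexpressing human ADRB2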
Summary of the method: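 CHO cells stably over-expressing ADRB2 were plated overnight at 37C, then dosed with compounds plus a stimulation mix containing 100uM IBMX and 25uM Ro-20-1724 for 0.5hr at room temperature. cAMP was measured by HTRF competition, 1hr.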
% is scaled to controls: 0 for no effect and ±100 for the full control effect.

N#Cc1cscn1
inactive: Potency [1] | Potency [2] | outcome [3] | outcome [4] | Potency [5] | Potency [6] | Potency [7] | Potency [8] | Potency [9] | Potency [10] | Potency [11] | Potency [12] | Potency [13] | Potency [14] | Potency [15] | Potency [16] | Potency [17] | Potency [18] | Potency [19]

COCC(=O)Nc1c(I)c(C(=O)NCC(O)CO)c(I)c(C(=O)N(C)CC(O)CO)c1I (configuration not stated)
inactive: Potency [1] | outcome [4] | Potency [5] | Potency [6] | Potency [8] | Potency [9] | Potency [10] | Potency [11] | Potency [12] | Potency [13] | Potency [14] | Potency [15] | Potency [16] | Potency [17] | Potency [20] | Potency [18]

CCC(C)C(=O)OC (configuration not stated)
inactive: Potency [1] | Potency [2] | outcome [3] | outcome [4] | Potency [5] | Potency [6] | Potency [7] | Potency [8] | Potency [9] | Potency [10] | Potency [11] | Potency [12] | Potency [13] | Potency [14] | Potency [15] | Potency [16] | Potency [17] | Potency [18] | Potency [19]

C/C(=C(\CCOP(=O)(O)O)SC(=O)c1ccccc1)N(C=O)Cc1cnc(C)nc1N
inactive: activity change, negative = cytotoxicity [1] -6.37% [at 8.39 µM] | activity change [2] -0.163% [at 5.22 µM, active compounds read high] | activation [3] -0.956% [at 6.97 µM] | activation [4] -0.0907% [at 5.23 µM] | activation [5] -1.03% [at 5.99 µM] | activation [6] -4.95% [at 5.99 µM] | activity change, negative = cytotoxicity [7] 1.21% [at 5.99 µM] | activity change, negative = cytotoxicity [8] 1.33% [at 5.99 µM] | activity change, negative = cytotoxicity [9] 10.8% [at 5.99 µM] | activation [10] 1.46% [at 5.99 µM] | activation [12] -0.64% [at 7.02 µM] | activity, negative = inhibition [13] 1.74% [at 5.58 µM] | activation [14] -0.572% [at 6.97 µM] | activation [15] 1.28% [at 8.39 µM] | activity change, negative = inhibition [16] 1.78% [at 8.39 µM] | activity change, negative = inhibition [17] 2.25% [at 8.39 µM] | activation [18] 3.76% [at 8.39 µM] | activity change, negative = inhibition [19] 2.34% [at 8.38 µM]

COc1ccc(NS(=O)(=O)c2ccc(N)cc2)nn1
inactive: Potency [1] | Potency [2] | outcome [3] | outcome [4] | Potency [5] | Potency [6] | Potency [7] | Potency [8] | Potency [9] | Potency [10] | Potency [11] | Potency [12] | Potency [13] | Potency [14] | Potency [15] | Potency [16] | Potency [17] | Potency [18] | Potency [19]

Nc1nc(N)c(-c2ccccc2)s1
inactive: Potency [1] | Potency [2] | outcome [3] | outcome [4] | Potency [5] | Potency [6] | Potency [7] | Potency [8] | Potency [9] | Potency [10] | Potency [11] | Potency [12] | Potency [13] | Potency [14] | Potency [15] | Potency [16] | Potency [17] | Potency [18] | Potency [19]

CC(C)=CC(=O)O
inactive: Potency [1] | Potency [2] | outcome [3] | outcome [4] | Potency [5] | Potency [6] | Potency [7] | Potency [8] | Potency [9] | Potency [10] | Potency [11] | Potency [12] | Potency [13] | Potency [15] | Potency [17] | Potency [18] | Potency [19]
